NS1 inh: qHTS Assay for Inhibitors of Influenza NS1 Protein Function | Potency, µM (titrated, usually from 46.1 µM), for the others: top-dose activity, positive = more growth | hit rate 0.4% among 270,000; calls by dose curve; further: actives are rising curves; nearly all actives have a fitted effect of over 50% in size
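S. cerevisiae expressing influenza A NS1, grown in glucose, washed, then diluted 1:100 into pH 6.0 -URA galactose medium with 23 nl compound. Growth recovery read as OD600; NS1-free strain serves as control.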
Giardia FBPA inh-1: qHTS Assay for Inhibitors of Fructose-1,6-bisphosphate Aldolase from Giardia Lamblia; purified Giardia FBPA; Potency, µM (doses to about 59.6 µM), for the others: at the top dose activity, negative = inhibition, hits mostly inhibitors; hit rate 0.71% among 290,000; A8B2U2; further: on the % scale 0 is the no-effect control and ±100 the full control effect; nearly all actives have a fitted effect of over 55% in size
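Giardia FBPA (40 nM reagent) was preincubated 10 min at RT with compound (up to 57.5 uM final), then substrate plus GAPDH/TPI/NAD/arsenate coupling system with diaphorase/resazurin was added; resorufin fluorescence (525/598 nm) was read after 20 min.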
AmpC detergent: qHTS Inhibitors of AmpC Beta-Lactamase (assay with detergent) | P00811 | AmpC hydrolysis of nitrocefin, absorbance 480 nm, 0.01% Triton | Potency, µM (doses to about 114 µM), for the others: at the highest dose activity change, negative = inhibition, most hits filed as inhibitors | hit rate 0.041% among 370,000 | AID 485294, 2010;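 further: 0% = no-compound wells and -100% = no-enzyme wells; nearly all actives have a fitted effect of over 25% in size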
Target sequence (P00811 whole entry, looked up): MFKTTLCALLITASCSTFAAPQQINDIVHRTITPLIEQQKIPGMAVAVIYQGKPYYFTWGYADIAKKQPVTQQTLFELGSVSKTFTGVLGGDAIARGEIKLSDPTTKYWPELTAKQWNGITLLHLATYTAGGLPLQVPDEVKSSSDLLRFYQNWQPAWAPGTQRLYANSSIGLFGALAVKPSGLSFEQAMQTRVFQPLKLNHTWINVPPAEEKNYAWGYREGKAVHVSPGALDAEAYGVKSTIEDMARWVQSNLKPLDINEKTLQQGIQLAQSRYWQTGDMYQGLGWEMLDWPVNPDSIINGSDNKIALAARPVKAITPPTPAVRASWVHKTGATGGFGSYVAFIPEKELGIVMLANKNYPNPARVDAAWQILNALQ
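AmpC (5.3 nM in the dispensed reagent) in 20 mM phosphate pH 7.0 with 0.01% (detergent screen) or 0.0001% Triton X-100 was preincubated with compounds for 15 min at room temperature. Nitrocefin was then added from an 800 uM solution, and hydrolysis was followed at 480 nm.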
SARS PLpro yeast: qHTS of Yeast-based Assay for SARS-CoV PLP. S. cerevisiae expressing SARS-CoV PLpro, growth rescue. Potency, µM (doses to about 32.9 µM), for inactives: top-dose activity, positive = growth rescue, usual class: activators. hit rate 0.19% among 330,000. AID 485353, 2010; calls by dose curve; further: 0% is about no effect; nearly all actives have a fitted effect of over 55% in size
AmpC no deterg: qHTS Inhibitors of AmpC Beta-Lactamase (assay without detergent). AmpC nitrocefin hydrolysis, absorbance 480 nm, 0.0001% Triton. P00811. Potency, µM (doses to about 57.1 µM), for inactives: at the top dose activity change, negative = inhibition, actives largely listed as inhibitors. hit rate 0.52% among 330,000;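 further: plate controls were no compound for no effect and no enzyme for full effect; nearly all actives have a fitted effect of over 20% in size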
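AmpC (5.3 nM in the dispensed reagent) in 20 mM phosphate pH 7.0 with 0.01% (detergent screen) or 0.0001% Triton X-100 was preincubated with compounds for 15 min at room temperature. Nitrocefin was then added from an 800 uM solution, and hydrolysis was followed at 480 nm.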
Giardia growth: qHTS Assay for Inhibitors of Fructose-1,6-bisphosphate Aldolase from Giardia Lamblia: Giardia lamblia growth inhibition | shares compounds with Giardia FBPA inh-1 | Giardia lamblia trophozoite growth inhibition | Potency, µM (highest dose often 57.5 µM), for inactives: at the highest dose activity change, negative = inhibition, usual class: inhibitors | hit rate 5% among 1,500 | AID 2785, 2010;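 further: trophozoites exposed to compound for 48 h at 37 °C; on the % scale 0 is the no-effect control and ±100 the full control effect; nearly all actives have a fitted effect of over 70% in size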
Mammal cell tox: qHTS Assay for Inhibitors of Fructose-1,6-bisphosphate Aldolase from Giardia Lamblia: Mammalian cellular toxicity. mammalian cell viability counter-screen, qHTS. shares compounds with Giardia FBPA inh-1. Potency, µM (titrated, usually from 57.5 µM), inactives show at the highest dose viability change, negative = toxicity, most hits filed as inhibitors. AID 2786, 2010. hit rate 4% among 1,500;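 further: Chinese hamster ovary cells used as mammalian cytotoxicity surrogate; viability measured as cellular ATP by luminescence; compound exposure lasted 48 h before reading; on the % scale 0 is the no-effect control and ±100 the full control effect; nearly all actives have a fitted effect of over 60% in size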
Giardia FBPA inh-2: qHTS Assay for Inhibitors of Fructose-1,6-bisphosphate Aldolase from Giardia Lamblia: Primary screen confirmation; hit rate 5% among 1,500; AID 2787, 2010; Potency, µM (highest dose often 57.5 µM), without a hit: top-dose activity change, negative = inhibition, hits mostly inhibitors; purified Giardia aldolase enzyme activity, qHTS; shares compounds with Giardia FBPA inh-1; further: on the % scale 0 is the no-effect control and ±100 the full control effect; nearly all actives have a fitted effect of over 45% in size
Rabbit FBPA inh: qHTS Assay for Inhibitors of Fructose-1,6-bisphosphate Aldolase from Giardia Lamblia: Rabbit FBPA Selectivity; shares compounds with Giardia FBPA inh-1; Rabbit muscle FBPA enzyme inhibition, selectivity counter-screen; Potency, µM (titrated, usually from 57.5 µM), inactives show top-dose activity, negative = inhibition, actives largely listed as inhibitors; hit rate 4% among 1,500; further: on the % scale 0 is the no-effect control and ±100 the full control effect; nearly all actives have a fitted effect of over 60% in size
Target sequence (P00883 whole entry, looked up): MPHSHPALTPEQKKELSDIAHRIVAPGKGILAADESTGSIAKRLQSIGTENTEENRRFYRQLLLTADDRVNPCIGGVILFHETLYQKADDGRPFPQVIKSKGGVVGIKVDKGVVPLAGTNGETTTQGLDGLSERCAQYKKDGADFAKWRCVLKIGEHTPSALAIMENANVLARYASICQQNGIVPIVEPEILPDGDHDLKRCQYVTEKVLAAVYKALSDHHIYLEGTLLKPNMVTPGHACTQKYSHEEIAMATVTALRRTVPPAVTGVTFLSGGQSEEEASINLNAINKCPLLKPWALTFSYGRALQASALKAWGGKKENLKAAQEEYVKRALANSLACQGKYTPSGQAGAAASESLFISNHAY
GAPDH counter: qHTS Assay for Inhibitors of Fructose-1,6-bisphosphate Aldolase from Giardia Lamblia: Coupling assay counterscreen confirmation. shares compounds with Giardia FBPA inh-1. GAPDH coupling enzyme counterscreen, biochemical, qHTS. Potency, µM (doses to about 57.5 µM), inactives show at the top dose activity change, negative = inhibition, usual class: inhibitors. hit rate 6% among 1,500; further: on the % scale 0 is the no-effect control and ±100 the full control effect; nearly all actives have a fitted effect of over 55% in size
* marks the source's active call; other numbers are inactive results; ? = inconclusive; · = not tested or not shown; [ ] = dose if it differs, or a comment. The list is not random: actives were taken first. Their share in the collection is about 1.4%. Unless noted, the call rests on the fitted dose curve; in most records, active means well fitted curve in the direction sought with a large enough effect; inconclusive means small, poorly fitted or top-dose-only effect, or another doubt; inactive means no such curve, though single readings can be large; an effect the other way counts as inactive or inconclusive. Potency means the concentration at half of the fitted maximal effect.

SMILES | NS1 inh | Giardia FBPA inh-1 | AmpC detergent | SARS PLpro yeast | AmpC no deterg | Giardia growth | Mammal cell tox | Giardia FBPA inh-2 | Rabbit FBPA inh | GAPDH counter
Cc1cccc(N=Nc2c(C)c(C#N)c(O)[nH]c2=O)c1 | -1% | -6% | 8% | -1% | -13% | · | · | · | · | ·
O=C1CSC(=S)N1N1C(=O)c2cccc([N+](=O)[O-])c2C1=O | · | 18µM* | 3% | 6% | -23% | ? | 5% | 4% | 11% | 11%
Cc1cc(NC(=O)c2sccc2C)n(-c2nc3ccccc3[nH]2)n1 | 4% | 16µM* | 6% | 0% | -11% | ? | ? | 2% | 1% | 0%
OC[C@@H]1CCC[C@H](n2cnc3c(=S)nc[nH]c32)O1 | 5% | · | · | · | · | · | · | · | · | ·
CCNC(=S)NS(=O)(=O)c1ccccc1 | -57% | 7.9µM* | 5% | 1% | -15% | -16% | 12% | 1% | 10% | 14%
O=C(CNCc1ccco1)Nc1cccc(S(=O)(=O)N2CCCCC2)c1 | 0% | 18µM* | ? | 0% | -13% | -4%[10.4 µM] | -7% | 5% | 0% | 7%
CCOC(=O)c1oc2cc(C)cc(O)c2c(=O)c1-c1csc(C)n1 | -6% | 7% | -6% | 3% | -6% | · | · | · | · | ·
Cc1cccnc1NC(=S)NC(=O)c1cccs1 | -12% | 20µM* | -10% | 3% | -20% | 0%[10.4 µM] | 32µM* | -1% | 6% | 15%
Nc1ncnc(NNC(=O)CNC(=O)c2c(F)cccc2Cl)c1[N+](=O)[O-] | · | 16µM* | 6% | 1% | -5% | -16% | -3% | -2% | 5% | 0%
O=c1[nH]c(=S)[nH]c(O)c1C(c1ccccn1)c1c(O)[nH]c(=S)[nH]c1=O | · | 16µM* | -16% | 0% | -14% | 2%[10.4 µM] | 13% | -2% | 11% | -5%
[N-]=C=C1C(=O)NC(=O)C([n+]2ccc(-c3ccncc3)cc2)C1c1ccccc1C(F)(F)F (stereo not given) | 2% | 14µM* | -9% | 1% | -22% | 9%[38.3 µM] | ? | ? | ? | 6.5µM*
Cc1cnc(NC(=O)CSc2ncc(-c3ccccc3)n2Cc2ccco2)s1 | -48% | 0% | ? | 7% | -23% | · | · | · | · | ·
O=C(NC(=S)Nc1ccc(Cl)cn1)c1cc([N+](=O)[O-])ccc1N1CCOCC1 | 3% | 14µM* | -3% | -3% | 56% | 15% | 18% | 3% | -3% | 11%
Cc1ccc(C(C)C)c(OCC(=O)NN=C(CCl)CCl)c1 | 1% | 16µM* | -1% | 1% | -6% | ? | 2% | -7% | -3% | -2%
O=C(CN1CCOCC1)Nc1nc2ccc(Cl)cc2s1 | 13% | 6.3µM* | -3% | -1% | 22% | -5% | -20% | 5% | 8% | 7%
CCC(CC)C1C(C#N)=C(N)Oc2c1c(=O)oc1ccccc21 (stereo not given) | 1% | -12% | -6% | -16% | -48% | · | · | · | · | ·
CN(C)c1ccc(P(=O)(OC2CCCCC2)C(O)c2ccccn2)cc1 (stereo not given) | -4% | ? | -9% | -1% | 32% | · | · | · | · | ·
COc1ccccc1CNc1cncnc1 | 0% | 9% | -12% | 1% | -10% | · | · | · | · | ·
CN1CCN(C(c2cccnc2)c2ccc3cccnc3c2O)CC1 (stereo not given) | -62% | ? | 6% | -10% | 7% | -14%[38.3 µM] | -11% | ? | -30% | -8%
Cc1[nH]c2ccc(C(=O)O)cc2c1C | -65% | -3% | -9% | -4% | -10% | · | · | · | · | ·
COc1cccc(CN2CCN(Cc3cc(OC)c(OC)cc3OC)CC2)c1 | 2% | 14µM* | 1% | 3% | 16% | -25% | 4% | -5% | 5% | 5%
O=C(CCOc1ccccc1)Nc1ccc(Br)cc1 | 0% | 7% | -3% | -2% | -35% | · | · | · | · | ·
COc1cccc(CN2CCSCC2)c1 | -4% | ? | ? | -4% | -19% | · | · | · | · | ·
Cc1c(N)c(C(C)(C)C)cc(C(C)(C)C)c1[N+](=O)[O-] | -5% | -8% | -14% | 10% | 22% | · | · | · | · | ·
CCN1CCc2nc(N)sc2C1 | · | 11µM* | 1% | 0% | -32% | -19% | 14% | ? | ? | 28µM*
SMILES | NS1 inh | Giardia FBPA inh-1 | AmpC detergent | SARS PLpro yeast | AmpC no deterg | Giardia growth | Mammal cell tox | Giardia FBPA inh-2 | Rabbit FBPA inh | GAPDH counter
O=C(O)CC1OCC=C2CN3CCC45c6ccccc6NC4C1C2CC35 (stereo not given) | 3% | -10% | -6% | 0% | -15% | · | · | · | · | ·
O=C(Nc1ccccc1Cl)c1cc[n+](Cc2ccc([N+](=O)[O-])cc2)cc1 | 4% | 2% | 3% | -1% | -17% | · | · | · | · | ·
O=C(NC(=S)Nc1ccccc1[N+](=O)[O-])c1cncc(Br)c1 | -7% | 7.9µM* | -9% | -5% | -28% | 11µM* | -4% | 6% | 5% | 9%
CC(=O)c1cccc(NC(=S)NC(=O)c2cncc(Br)c2)c1 | 19% | 13µM* | ? | · | -29% | -10%[10.4 µM] | 15% | 9% | 10% | 7%
CC(=O)Nc1cccc(-c2csc(NCc3ccccc3)n2)c1 | 2% | 20µM* | -1% | -1% | -9% | 18% | -7% | 8% | 8% | 5%
O=C(CN1CCOCC1)Nc1c2c(nc3ccccc13)N(Cc1ccccc1)CC2 | -5% | 16µM* | -1% | -4% | 61% | ? | -3% | -7% | -3% | -5%
O=C(O)CSc1nnc(NC(=O)CN2CCOCC2)s1 | 6% | 5µM* | 0% | 0% | 0% | -5% | 0% | 3% | 11% | 11%
